Measurements as given in PubChem BioAssay (EPA / NIEHS).
Inconclusive results are not listed. Activity calls are given as the source filed them. Rule for the calls: active = hit-call score of the fitted dose curve at least 0.9, where 1 is the maximum; inconclusive = response in the unintended direction; inactive = score below 0.9.

molecular target: human Peroxisome Proliferator-activated Receptor alpha (PPARa), PPARA (gene 5465) (UniProt Q07869); test: NVS_NR_hPPARa: NovaScreen (NVS) Nuclear Receptor Binding Assay for human Peroxisome Proliferator-activated Receptor alpha (PPARa) (AID 2283359);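 note: activity means loss of TR-FRET signal versus DMSO baseline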
Method: NVS_NR_hPPARa is a biochemical, single-readout assay that uses extracted gene-proteins in a cell-free assay. Measurements were taken 1 hour after chemical dosing in a 384-well plate.NVS_NR_hPPARa is one of one assay component(s) measured or calculated from the NVS_NR_hPPARa assay. It is designed to make measurements of fluorescent resonance energy transfer, a form of binding reporter, as detected with fluorescent resonance energy transfer signals by Time-Resolved Fluorescence Resonance Energy Transfer (TR-FRET) technology.Data from the assay component NVS_NR_hPPARa was analyzed into 1 assay endpoint. This assay endpoint, NVS_NR_hPPARa, was analyzed in the positive analysis fitting direction relative to DMSO as the negative control and baseline of activity. Using a type of binding reporter, loss-of-signal activity can be used to understand changes in the binding as they relate to the gene PPARA. Furthermore, this assay endpoint can be referred to as a primary readout, because the performed assay has only produced 1 assay endpoint. To generalize the intended target to other relatable targets, this assay endpoint is annotated to the nuclear receptor intended target family, where the subfamily is non-steroidal.
Binding assays used specific radioligands (tritiated, iodinated) with non-radioactive competitive displacement ligands in agonist or antagonist protocols (as indicated) and various reference compounds and inhibitors to titrate specific binding to receptors and transporters. Most enzyme assays (CYPs, kinases, phosphatases, proteases, HDACs) used recombinant protein and specific substrates (fluorescence mostly, some colorimetric and radioactive) and inhibitors, followed by a biochemical separation of substrate and product. All assays for the biochemical HTS were initially run in duplicate at a single concentration (10 uM for CYP450 assays and 25 uM for all others). […] Each assay was run with positive and negative controls, and concurrent controls on every plate. The follow-up (secondary) screen tested active chemical-pairs in concentration series, as well as a few additional assays not tested in the primary screen, some selected negative inactives, and several cases re-run in the concentration series for confirmatory purposes.

human Peroxisome Proliferator-activated Receptor alpha (PPARa), PPARA (gene 5465), sequence (Q07869 whole entry, looked up): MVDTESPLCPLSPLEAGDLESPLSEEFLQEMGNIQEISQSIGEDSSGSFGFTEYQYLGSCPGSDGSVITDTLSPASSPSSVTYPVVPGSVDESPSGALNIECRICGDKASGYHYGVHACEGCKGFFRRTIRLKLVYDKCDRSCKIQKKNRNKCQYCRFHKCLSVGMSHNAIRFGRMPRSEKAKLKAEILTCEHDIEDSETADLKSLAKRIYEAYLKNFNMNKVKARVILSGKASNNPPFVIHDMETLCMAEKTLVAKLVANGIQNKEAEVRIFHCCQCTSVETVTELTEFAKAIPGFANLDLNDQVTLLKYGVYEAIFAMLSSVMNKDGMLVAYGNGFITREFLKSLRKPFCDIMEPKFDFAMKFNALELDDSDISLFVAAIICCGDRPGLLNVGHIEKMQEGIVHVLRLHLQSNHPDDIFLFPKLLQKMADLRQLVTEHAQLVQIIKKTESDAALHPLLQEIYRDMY

| SMILES | outcome | AC50 |
| --- | --- | --- |
| OC[C@H]1O[C@@H]2O[C@H]3[C@H](O)[C@@H](O)[C@@H](O[C@H]4[C@H](O)[C@@H](O)[C@@H](O[C@H]5[C@H](O)[C@@H](O)[C@@H](O[C@H]6[C@H](O)[C@@H](O)[C@@H](O[C@H]7[C@H](O)[C@@H](O)[C@@H](O[C@H]8[C@H](O)[C@@H](O)[C@@H](O[C@H]9[C@H](O)[C@@H](O)[C@@H](O[C@H]1[C@H](O)[C@H]2O)O[C@@H]9CO)O[C@@H]8CO)O[C@@H]7CO)O[C@@H]6CO)O[C@@H]5CO)O[C@@H]4CO)O[C@@H]3CO | inactive |  |
| Cc1ccc(S(=O)(=O)Oc2ccc(N=Nc3ccc(-c4ccc(N=Nc5c(O)ccc6cc(S(=O)(=O)O)cc(S(=O)(=O)O)c56)c(C)c4)cc3C)cc2)cc1 | inactive |  |
| CCCCCC(C=O)=Cc1ccccc1 | inactive |  |
| CCOc1ccc(N=Nc2ccc(C=Cc3ccc(N=Nc4ccc(OCC)cc4)cc3S(=O)(=O)O)c(S(=O)(=O)O)c2)cc1 |  | 9.11 µM (active) |
| CCCCC(CC)COC(=O)c1ccc(O)cc1 (configuration not stated) | inactive |  |
| CCCCCC(=O)CC | inactive |  |
| O=P(O)(O)O | inactive |  |
| CCCCCCCC/C=C\CCCCCCCC(=O)OCC | inactive |  |
| CC(C)CCCCCCCCCCCCCCC(=O)O | inactive |  |
| Nc1ccc2cc(S(=O)(=O)O)cc(O)c2c1N=Nc1ccccc1C(F)(F)F |  | 0.155 µM (active) |
| O=[N+]([O-])c1ccc(O)cc1C(F)(F)F | inactive |  |
| Clc1ccc(C(c2ccccc2Cl)C(Cl)Cl)cc1 (configuration not stated) | inactive |  |
